Laboratory results reported in ChEMBL document CHEMBL1157539, “Thousands of chemical starting points for antimalarial lead identification” (Nature, 2010).

Tests used:
Format in all cases: functional
Plasmodium falciparum [1] = test: GSK_TCMDC: Inhibition of Plasmodium falciparum 3D7 in whole red blood cells, using parasite LDH activity as an index of growth. Test compounds present at 2uM
Plasmodium falciparum [2] = test: GSK_TCMDC: Inhibition of Plasmodium falciparum Dd2 in whole red blood cells, using parasite LDH activity as an index of growth. Test compounds present at 2uM
HepG2 = test: GSK_TCMDC: Percent inhibition of human HepG2 cell line. Test compounds present at 10uM.

Row | SMILES | Inhibition (Plasmodium falciparum [1]) | Inhibition (Plasmodium falciparum [2]) | Inhibition (HepG2)
1 | CN1CCN(c2cccc(-c3nnc(-c4cccc(OCC(=O)NCc5ccc(C(F)(F)F)cc5)c4)o3)c2)CC1 | 98% | 86% | 10%
2 | COc1ccc(CN(C)CC(O)COc2ccc(NC(=O)c3cccc4c(=O)c5cccc(OC)c5[nH]c34)cc2)cc1OC (stereo unspecified) | 93% | 65% | 72%
3 | Fc1ccc(C=NNc2nc3ccccc3[nH]2)cc1 | 98% | 58% | 0%
4 | Cc1cccc(-c2ccc(NC(=O)Nc3ccc4nccc(N5CCN(C)CC5)c4c3)cc2C)n1.Cl | 100% | 95% | 4%
5 | COc1ccc(CNCc2cccc(-c3cccc(-c4nc5cc(F)ccc5[nH]4)c3)c2)cc1.O=C(O)C(F)(F)F | 100% | 55% | 18%
6 | Oc1ccc(CCNc2nc(N/N=C/C=C/c3ccc(Cl)cc3)nc(N3CCNCC3)n2)cc1 | 98% | 52% | 17%
7 | c1ccc(CN2CCC(NCc3ccc(-c4cncc5ccccc45)cc3)CC2)cc1 | 98% | 19% | 21%
8 | Cc1ccccc1C1CCN(C2CCC(NC(=O)/C=C/c3cc(F)ccc3F)CC2)CC1 (stereo unspecified) | 85% | 36% | 47%
9 | Clc1ccc(-c2cc(-c3csc(NCCN4CCOCC4)n3)on2)c(Cl)c1 | 97% | 86% | 39%
10 | COc1cc2nc(SCC(C)C)n(CCCn3ccnc3)c(=N)c2cc1OC | 99% | 78% | 15%
11 | CN(C)c1ccc(/N=C2/N/C(=N/c3ccc(N(C)C)cc3)c3ccccc32)cc1 | 93% | 20% | 23%
12 | COc1ccc(-c2cccc(NC(=O)c3cccc(C#N)c3)c2)cc1CN1CCN(C)CC1.O=C(O)C(F)(F)F | 91% | 16% | 25%
13 | c1cn(CCCNc2ncc(-c3ccsc3)c(-c3nccs3)n2)cn1 | 94% | 51% | 0%
14 | CNCCCNCc1ccc(-c2ccc(F)c(Cl)c2)o1.Cl | 100% | 12% | 22%
15 | N#Cc1ccc(N(CCOC(=O)c2ccc(Br)s2)Cc2ccccc2C(F)(F)F)cc1C(F)(F)F | 82% | 48% | 8%
16 | CC(C)c1sc(N2CCN(C)CC2)nc1C(=O)NCCc1ccc(Br)cc1.O=C(O)C(F)(F)F | 89% | 60% | 0%
17 | COc1ccc2nccc([C@@H](O)CN3CCC(NCc4nc5cc(F)cc(F)c5[nH]4)CC3)c2c1.O=C(O)C(=O)O | 99% | 64% | 19%
18 | O=C(O)C(F)(F)F.c1cc(-c2ccc(CNC3CCOCC3)cc2)cc(-c2nc3ccccc3[nH]2)c1 | 100% | 100% | 30%
19 | CCN1CCN(Cc2ccc(NC(=O)c3cc4ccc5cccnc5c4[nH]3)cc2)CC1 | 100% | 97% | 0%
20 | Cc1cc(NC2CCN(CC3CCCCC3)C2)nc(Nc2ccc(Cl)cc2)n1 (stereo unspecified) | 98% | 83% | 26%
21 | COc1ccc(CCNCCCCCCNCCc2ccccc2Cl)cc1OC.Cl | 96% | 3% | 13%

Row | SMILES | Inhibition (Plasmodium falciparum [1]) | Inhibition (Plasmodium falciparum [2]) | Inhibition (HepG2)
22 | Clc1ccc(CNc2ccnc(NCc3cccnc3N3CCCC3)n2)c(Cl)c1 | 85% | 53% | 37%
23 | N#Cc1cc([N+](=O)[O-])ccc1-n1nc(C(N)=O)n(Cc2cccc(F)c2)c1=S | 100% | 100% | 6%
24 | O=C(O)C(F)(F)F.OCCN1CCN(Cc2ccc(-c3ccc(-c4nc5cc(F)ccc5[nH]4)cc3)cc2)CC1 | 100% | 99% | 33%
25 | COc1cc(F)c2ncc(Cl)c(C(O)CN3CCC(NC(=O)c4ccc5c(n4)NC(=O)CO5)CC3)c2c1.Cl (stereo unspecified) | 100% | 100% | 22%
26 | Cc1cccc(CN2CCCN(Cc3ccc(C(=O)Nc4ccc(C)c(F)c4)cc3)CC2)c1.O=C(O)C(F)(F)F | 85% | 3% | 47%
27 | CN(C)C(CNC(=O)c1cc(-c2ccncc2)c(-c2ccc(NC(=O)Nc3cccc(F)c3)cc2)o1)c1ccccc1.O=C(O)C(F)(F)F (stereo unspecified) | 100% | 99% | 11%
28 | OC(CNc1ccnc(Nc2ccccc2)n1)c1cccc(C(F)(F)F)c1 (stereo unspecified) | 100% | 61% | 16%
29 | COc1ccc2nccc([C@@H](O)CN3CCC(NCc4cc5c(cc4F)SCC(=O)N5)CC3)c2n1 | 96% | 27% | 14%
30 | Cc1ccc(OC2CCN(c3ccc(C(=O)NC4CC4)cn3)CC2)cc1 | 87% | 75% | 11%
31 | Cl.Nc1nc(N)c2c(ccc3nn(Cc4cccnc4)cc32)n1 | 96% | 0% | 41%
32 | COc1ccc(-c2ccc(CN(C)C3CCC(NC(=O)c4cc5ccccc5[nH]4)CC3)cc2)cn1 (stereo unspecified) | 88% | 2% | 31%
33 | Cc1cc(N[C@@H](Cc2ccccc2)C(=O)NC2CCCC2)nc(NCc2ccccc2C)n1.O=C(O)C(F)(F)F | 91% | 20% | 2%
34 | NC(=O)c1cccc(-n2ccc3cc(CNC4Cc5ccccc5C4)ccc32)c1.O=C(O)C(F)(F)F | 88% | 7% | 17%
35 | Cl.c1ccc2c(NCCCCCCCCCNc3ccnc4ccccc34)ccnc2c1 | 100% | 100% | 57%
36 | Cl.Nc1c2c(nc3ccc(NC(=O)CCCc4ccccc4)cc13)CCCC2 | 100% | 42% | 73%
37 | COc1ccc(CN2CCCN(Cc3ccc(C(=O)Nc4ccc(Cl)cc4)cc3)CC2)cc1.O=C(O)C(F)(F)F | 91% | 3% | 46%
38 | CCN(CC)CCN(Cc1ccc(-c2ccc(C(F)(F)F)cc2)cc1)C(=O)Cn1cc(CCCCc2cccc(F)c2F)c(=O)c2ccccc21.O=C(O)C(O)C(O)C(=O)O | 90% | 22% | 18%
39 | COc1cc2nc(Nc3ccc4c(cnn4Cc4ccccc4)c3)nc(Nc3ccc4c(cnn4Cc4ccccc4)c3)c2cc1OC | 99% | 100% | 4%
40 | CN(C)Cc1ccc(-c2ccc3c(Nc4ccc(Oc5ccccc5)cc4)ccnc3c2)o1 | 100% | 100% | 10%
41 | COc1ccc2c(ccc3c2ncc2c(=O)n(-c4ccccc4)[nH]c23)c1 | 95% | 92% | 0%
42 | O=C(/C=C/c1ccc(Cl)c(Cl)c1)NCCCCCN1CCC(C(=O)Nc2ccc3c(c2)OCO3)CC1 | 92% | 0% | 18%

Row | SMILES | Inhibition (Plasmodium falciparum [1]) | Inhibition (Plasmodium falciparum [2]) | Inhibition (HepG2)
43 | CCCC(C)n1ccc2c3c(N)nc(N)nc3ccc21 (stereo unspecified) | 94% | 91% | 70%
44 | Cl.O=c1cc(NCCCNCc2ccc(Cl)c(Cl)c2)[nH]c2cc(Cl)ccc12 | 95% | 51% | 1%
45 | CC(C)CNCc1ccc(-c2cccc(CN(CCN(C)C)C(=O)CCC3CCCC3)c2)cc1.O=C(O)C(F)(F)F | 100% | 81% | 56%
46 | O=C(O)C(F)(F)F.c1cc(-c2ccc(CNC3CC3)cc2)cc(-c2nc3ccccc3[nH]2)c1 | 96% | 8% | 17%
47 | Nc1nccc2ccc(-c3ccncc3)cc12 | 96% | 95% | 19%
48 | CCc1ccc(C(=O)Nc2cccc(CN3CCCN(Cc4ccc(O)cc4)CC3)c2)cc1.O=C(O)C(F)(F)F | 100% | 74% | 11%
49 | CCCCc1cc(NC2CCN(C)CC2)nc(Nc2ccccc2)n1 | 100% | 29% | 7%
50 | Cc1cccc2nc(O)c([N+](=O)[O-])c(O)c12 | 95% | 0% | 0%
51 | O=C(NCCCCN1CCC(c2ccc3c(c2OCc2ccncc2)CCCC3)CC1)c1ccc(NC(=O)c2ccc(Cl)cc2)cc1 | 100% | 99% | 62%
52 | COc1ccc(NC(=O)c2ccc(-c3nc(-c4ccc(Cl)cc4)cs3)cc2)cc1N1CCN(C)CC1 | 91% | 34% | 30%
53 | CC(C)CCNc1nc2ccccc2nc1Nc1cccc(C(F)(F)F)c1 | 98% | 99% | 12%
54 | Cc1cc(CNCCCCCCNCc2ccc(Cl)cc2)ccc1O | 96% | 0% | 23%
55 | CCCCCCCN(CCCCCCC)CCCC(=O)Nc1ccnc2ccc(OC)cc12.O=C(O)C(=O)O | 100% | 98% | 43%
56 | COc1ccc(-c2cccc(NC(=O)c3ccc(Cl)cc3)c2)cc1CN1CCCC1.O=C(O)C(F)(F)F | 97% | 52% | 55%
57 | CCc1cn2c3c(cc(C(=O)N[C@@H](Cc4cccc(Cl)c4)[C@H](O)CNC4CC4)cc13)N(C)S(=O)(=O)CC2.O=CO | 98% | 98% | 10%
58 | CCCN(CCC)C(=O)c1cc(C(=O)N[C@@H](Cc2ccccc2)[C@H](O)CNC(C)(C)c2cccc(C(F)(F)F)c2)cc(N2CCCCS2(=O)=O)c1 | 99% | 98% | 19%
59 | CC1(C)N=C(N)N=C(N)N1O.Cl | 93% | 1% | 7%
60 | CCN(CC(C)O)C(=O)c1ccc(-c2cccc(-c3nc4cccc(C)c4[nH]3)c2)cc1 (stereo unspecified) | 100% | 32% | 28%
61 | Cc1ccc(C(=O)Nc2cccc(CN3CCCN(Cc4ccc(O)cc4)CC3)c2)s1.O=C(O)C(F)(F)F | 90% | 23% | 17%
62 | COc1ccc2nccc([C@@H](O)CN3CCC(NC(=O)C(c4ccsc4)N4CCN(c5ccccc5)CC4)CC3)c2c1 (stereo partly specified) | 95% | 17% | 24%
